Experimental data: the supplement of paper PMC12282887
± gives the standard deviation of the averaged measurements.

Legend:
Experiment in all cases: promoter activity interaction Z-score (Lux/OD deviation from empty-vector control); higher = stronger promoter induction by the compound
[1] = test system: E. coli BW25113 acrABp lux reporter
Method in brief: (§1)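 Four 1:2 dilutions of each compound were tested in biological duplicates on E. coli BW25113 carrying low-copy luxCDABE promoter reporters, either wild type or deleted for one of three genes. Cultures of 40 µl LB Lennox in 384-well plates were kept at 37°C and read for OD600 and luminescence every 30 min for 12 h. Integration windows were 0–8 h for wild type and 1–9 h for deletion strains, and wells under 10% of the median growth value were discarded. The score is a Z-transformed residual of growth-normalised luminescence relative to a control fit.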

[2] = test system: E. coli BW25113 marRABp lux reporter
Method in brief: as §1

[3] = test system: E. coli BW25113 micFp lux reporter
Method in brief: as §1

[4] = test system: E. coli BW25113 ompFp lux reporter
Method in brief: as §1

[5] = test system: E. coli BW25113 robp lux reporter
Method in brief: as §1

[6] = test system: E. coli BW25113 soxSp lux reporter
Method in brief: as §1

[7] = test system: E. coli BW25113 tolCp lux reporter
Method in brief: as §1

[8] = 3.2 µg/ml, genetic background: wild type
[9] = 3.2 µg/ml, genetic background: ΔmarA
[10] = 3.2 µg/ml, genetic background: Δrob
[11] = 3.2 µg/ml, genetic background: ΔsoxS
[12] = 6.3 µg/ml, genetic background: wild type
[13] = 6.3 µg/ml, genetic background: ΔmarA
[14] = 6.3 µg/ml, genetic background: Δrob
[15] = 6.3 µg/ml, genetic background: ΔsoxS
[16] = 12.7 µg/ml, genetic background: wild type
[17] = 12.7 µg/ml, genetic background: ΔmarA
[18] = 12.7 µg/ml, genetic background: Δrob
[19] = 12.7 µg/ml, genetic background: ΔsoxS
[20] = 25.3 µg/ml, genetic background: wild type
[21] = 25.3 µg/ml, genetic background: ΔmarA
[22] = 25.3 µg/ml, genetic background: Δrob
[23] = 25.3 µg/ml, genetic background: ΔsoxS

SMILES: Cc1cc(NS(=O)(=O)c2ccc(N)cc2)no1 [Sulfamethoxazole]
- promoter activity interaction Z-score [1, 8]: -0.0765 ± 0.27
- promoter activity interaction Z-score [1, 9]: 0.689 ± 0.77
- promoter activity interaction Z-score [1, 10]: -0.221 ± 0.15
- promoter activity interaction Z-score [1, 11]: -0.171 ± 0.12
- promoter activity interaction Z-score [1, 12]: -0.0766 ± 0.0099
- promoter activity interaction Z-score [1, 13]: 0.146 ± 0.35
- promoter activity interaction Z-score [1, 14]: -0.0332 ± 0.079
- promoter activity interaction Z-score [1, 15]: -0.186 ± 0.085
- promoter activity interaction Z-score [1, 16]: 0.0229 ± 0.067
- promoter activity interaction Z-score [1, 17]: 0.358 ± 0.25
- promoter activity interaction Z-score [1, 18]: 0.21 ± 0.21
- promoter activity interaction Z-score [1, 19]: 0.0418 ± 0.11
- promoter activity interaction Z-score [1, 20]: 0.696 ± 0.24
- promoter activity interaction Z-score [1, 21]: 2.36 ± 1.9
- promoter activity interaction Z-score [1, 22]: 1.91 ± 0.82
- promoter activity interaction Z-score [1, 23]: 1.07 ± 0.6
- promoter activity interaction Z-score [2, 8]: 0.00674 ± 0.34
- promoter activity interaction Z-score [2, 9]: 0.0321 ± 0.081
- promoter activity interaction Z-score [2, 10]: 0.113 ± 0.29
- promoter activity interaction Z-score [2, 11]: -0.135 ± 0.18
- promoter activity interaction Z-score [2, 12]: 0.078 ± 0.084
- promoter activity interaction Z-score [2, 13]: 0.138 ± 0.34
- promoter activity interaction Z-score [2, 14]: 0.302 ± 0.037
- promoter activity interaction Z-score [2, 15]: 0.0733 ± 0.34
- promoter activity interaction Z-score [2, 16]: 0.411 ± 0.27
- promoter activity interaction Z-score [2, 17]: 0.542 ± 0.015
- promoter activity interaction Z-score [2, 18]: 0.6901 ± 0.0031
- promoter activity interaction Z-score [2, 19]: 0.275 ± 0.14
- promoter activity interaction Z-score [2, 20]: 0.782 ± 0.098
- promoter activity interaction Z-score [2, 21]: 1.15 ± 0.06
- promoter activity interaction Z-score [2, 22]: 1.2 ± 0.13
- promoter activity interaction Z-score [2, 23]: 1.31 ± 0.61
- promoter activity interaction Z-score [3, 8]: 0.243 ± 0.46
- promoter activity interaction Z-score [3, 9]: -0.0615 ± 0.078
- promoter activity interaction Z-score [3, 10]: 0.056 ± 0.14
- promoter activity interaction Z-score [3, 11]: -0.0348 ± 0.3
- promoter activity interaction Z-score [3, 12]: 0.103 ± 0.45
- promoter activity interaction Z-score [3, 13]: -0.116 ± 0.015
- promoter activity interaction Z-score [3, 14]: 0.146 ± 0.091
- promoter activity interaction Z-score [3, 15]: 0.0657 ± 0.36
- promoter activity interaction Z-score [3, 16]: 0.21 ± 0.55
- promoter activity interaction Z-score [3, 17]: 0.0105 ± 0.057
- promoter activity interaction Z-score [3, 18]: 0.372 ± 0.13
- promoter activity interaction Z-score [3, 19]: 0.279 ± 0.24
- promoter activity interaction Z-score [3, 20]: 0.861 ± 0.2
- promoter activity interaction Z-score [3, 21]: -0.421 ± 0.013
- promoter activity interaction Z-score [3, 22]: 0.736 ± 0.28
- promoter activity interaction Z-score [3, 23]: 0.648 ± 0.11
- promoter activity interaction Z-score [4, 8]: 1.17 ± 0.96
- promoter activity interaction Z-score [4, 9]: 0.735 ± 0.72
- promoter activity interaction Z-score [4, 10]: 0.192 ± 0.73
- promoter activity interaction Z-score [4, 11]: 0.202 ± 0.47
- promoter activity interaction Z-score [4, 12]: 0.748 ± 0.53
- promoter activity interaction Z-score [4, 13]: 0.504 ± 0.34
- promoter activity interaction Z-score [4, 14]: 0.735 ± 0.12
- promoter activity interaction Z-score [4, 15]: 0.441 ± 0.62
- promoter activity interaction Z-score [4, 16]: 1.51 ± 1.2
- promoter activity interaction Z-score [4, 17]: 1.32 ± 0.24
- promoter activity interaction Z-score [4, 18]: 1.71 ± 0.49
- promoter activity interaction Z-score [4, 19]: 1.17 ± 0.39
- promoter activity interaction Z-score [4, 20]: 2.06 ± 0.7
- promoter activity interaction Z-score [4, 21]: 2.26 ± 0.076
- promoter activity interaction Z-score [4, 22]: 3.31 ± 1.6
- promoter activity interaction Z-score [4, 23]: 1.97 ± 1.8
- promoter activity interaction Z-score [5, 8]: 0.934 ± 0.15
- promoter activity interaction Z-score [5, 9]: 0.341 ± 0.082
- promoter activity interaction Z-score [5, 10]: 0.297 ± 1.1
- promoter activity interaction Z-score [5, 11]: -0.129 ± 0.16
- promoter activity interaction Z-score [5, 12]: 0.764 ± 0.4
- promoter activity interaction Z-score [5, 13]: 0.234 ± 0.17
- promoter activity interaction Z-score [5, 14]: 0.557 ± 0.64
- promoter activity interaction Z-score [5, 15]: 0.243 ± 0.13
- promoter activity interaction Z-score [5, 16]: 1.5 ± 0.42
- promoter activity interaction Z-score [5, 17]: 1.47 ± 0.23
- promoter activity interaction Z-score [5, 18]: 0.701 ± 0.021
- promoter activity interaction Z-score [5, 19]: 0.407 ± 1.1
- promoter activity interaction Z-score [5, 20]: 3.24 ± 0.095
- promoter activity interaction Z-score [5, 21]: 0.76 ± 0.27
- promoter activity interaction Z-score [5, 22]: 3.24 ± 0.084
- promoter activity interaction Z-score [5, 23]: 3.15 ± 1.5
- promoter activity interaction Z-score [6, 8]: -0.125 ± 0.029
- promoter activity interaction Z-score [6, 9]: -0.2505 ± 0.00087
- promoter activity interaction Z-score [6, 10]: -0.453 ± 0.05
- promoter activity interaction Z-score [6, 11]: -0.491 ± 0.32
- promoter activity interaction Z-score [6, 12]: -0.197 ± 0.018
- promoter activity interaction Z-score [6, 13]: -0.00904 ± 0.067
- promoter activity interaction Z-score [6, 14]: -0.169 ± 0.057
- promoter activity interaction Z-score [6, 15]: -0.482 ± 0.4
- promoter activity interaction Z-score [6, 16]: -0.385 ± 0.017
- promoter activity interaction Z-score [6, 17]: -0.102 ± 0.16
- promoter activity interaction Z-score [6, 18]: -0.194 ± 0.12
- promoter activity interaction Z-score [6, 19]: -0.0885 ± 0.49
- promoter activity interaction Z-score [6, 20]: -0.318 ± 0.11
- promoter activity interaction Z-score [6, 21]: -0.113 ± 0.15
- promoter activity interaction Z-score [6, 22]: -0.388 ± 0.03
- promoter activity interaction Z-score [6, 23]: -0.495 ± 0.81
- promoter activity interaction Z-score [7, 8]: 1.21 ± 0.56
- promoter activity interaction Z-score [7, 9]: -0.16 ± 0.5
- promoter activity interaction Z-score [7, 10]: -0.33 ± 1
- promoter activity interaction Z-score [7, 11]: -0.705 ± 0.53
- promoter activity interaction Z-score [7, 12]: -0.676 ± 0.91
- promoter activity interaction Z-score [7, 13]: 1.17 ± 0.5
- promoter activity interaction Z-score [7, 14]: 0.87 ± 0.48
- promoter activity interaction Z-score [7, 15]: -0.0792 ± 0.033
- promoter activity interaction Z-score [7, 16]: -0.0116 ± 0.8
- promoter activity interaction Z-score [7, 17]: 0.0751 ± 0.68
- promoter activity interaction Z-score [7, 18]: 0.998 ± 0.39
- promoter activity interaction Z-score [7, 19]: 0.466 ± 1
- promoter activity interaction Z-score [7, 20]: 1.95 ± 0.023
- promoter activity interaction Z-score [7, 21]: 0.663 ± 1.2
- promoter activity interaction Z-score [7, 22]: 0.663 ± 0.22
- promoter activity interaction Z-score [7, 23]: 1.64 ± 0.21
